# ZTA DNA inh – counter-screen for EBNA-1 inhibitors: inhibitors of Epstein-Barr virus ZTA. hit rate 0.15% among 320,000. P03206. ZTA-DNA binding, fluorescence polarization. inhibition, % at 11 µM; in the data active = inhibition above about 33%
# PP1 counter – counter-screen for PP5 inhibitors: inhibitors of human PP1-alpha; P62136; hit rate 0.9% among 320,000; inhibition, % at 6.7 µM; purified PP1alpha, OMFP fluorescence;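 active = inhibition above the mean inhibition of all tested compounds plus 3 SD, computed separately for each screening campaign, cut at about 15% in these data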
# PP5 primary – PP5 (human) phosphatase inhibition | hit rate 0.18% among 320,000 | P53041 | AID 1987 | inhibition, % at 6.7 µM | purified PP5c, OMFP substrate fluorescence;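 active = inhibition above the campaign's mean inhibition across all tested compounds plus 3 SD, cut at about 9.5% in these data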;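 note: 0% = DMSO only and 100% = 100 µM cantharidin control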
# Target sequence (P53041 whole entry, looked up): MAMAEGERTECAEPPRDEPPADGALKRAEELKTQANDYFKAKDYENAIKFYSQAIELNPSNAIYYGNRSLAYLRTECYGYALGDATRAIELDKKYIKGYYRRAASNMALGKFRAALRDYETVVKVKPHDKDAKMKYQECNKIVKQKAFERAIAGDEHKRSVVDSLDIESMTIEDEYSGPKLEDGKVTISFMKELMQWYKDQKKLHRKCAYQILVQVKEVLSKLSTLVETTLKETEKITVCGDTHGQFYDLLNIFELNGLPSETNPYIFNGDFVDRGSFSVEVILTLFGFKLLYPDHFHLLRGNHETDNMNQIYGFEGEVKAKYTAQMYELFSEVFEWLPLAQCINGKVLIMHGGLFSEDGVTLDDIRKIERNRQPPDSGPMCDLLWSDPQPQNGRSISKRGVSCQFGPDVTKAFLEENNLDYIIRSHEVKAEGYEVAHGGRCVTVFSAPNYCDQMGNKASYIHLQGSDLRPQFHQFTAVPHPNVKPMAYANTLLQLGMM
# EBNA-1 inh – blocks EBNA-1 binding to DNA | inhibition, % at 14.8 µM | EBNA-1 DNA binding, fluorescence polarization | AID 1950 | hit rate 0.34% among 300,000; in the data active = inhibition above about 28%
# MsrA inh – inhibits bovine methionine sulfoxide reductase A; purified bovine MsrA, absorbance read-out; inhibition, % at 15.5 µM; hit rate 0.75% among 360,000;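 note: 0% = vehicle wells with enzyme and 100% = reference inhibitor wells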
# bovine MsrA act – bovine methionine sulfoxide reductase A activation; purified bovine MsrA, absorbance read-out; activation, % at 10.6 µM; hit rate 0.3% among 360,000; in the data active = activation above about 7.5%;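 note: 0% = vehicle and 100% = reference activator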
# MsrA inh confirm – confirmation of bovine MsrA inhibitors; purified bovine MsrA, absorbance read-out; inhibition, % at 15.5 µM; AID 651822; hit rate 41% among 2,300; shares compounds with MsrA inh;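 note: coupled to thioredoxin reductase with NADPH and selenocystamine and DMSO as substrate; 0% = vehicle only and 100% = full effect of reference inhibitor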
# The depositor's hits bear a star; x = no result shown. This is a sample that favours compounds with a hit; in the whole collection about 2.3% have one here. Cut-off read from the data, not from the text of the source, unless noted: active = inhibition above about 4.5%; inactive = the rest.
SMILES,ZTA DNA inh,PP1 counter,PP5 primary,EBNA-1 inh,MsrA inh,bovine MsrA act,MsrA inh confirm
COc1ccc(C(=O)N/C(=C\c2cn(S(=O)(=O)N(C)C)c3ccccc23)C(=O)NC(C)C)cc1,-8.5,-4.0,1.1,5.0,0.2,-3.3,x
COc1cc(/C=C2\C(=O)ON=C2c2ccccc2)cc(Br)c1O,13.1,0.3,0.1,1.2,5.5*,-8.0,2.4
Nc1ccc2nc(-c3cc(Cl)c(N)c(Cl)c3)[nH]c2c1,4.4,1.0,1.8,-6.8,4.8*,-10.5,5.6*
COc1cc(/C=N/NC(=O)c2cccc(C(=O)N/N=C/c3ccc(O)c(OC)c3)n2)ccc1O,x,x,x,x,6.6*,-2.6,3.2
CC1C(=O)NN=C1C(=O)N/N=C\C(Br)=C\c1ccccc1 (configuration not stated),x,x,x,x,5.7*,-5.8,3.9
C=CCNc1oc(-c2ccc(Cl)cc2)nc1C#N,x,x,x,x,1.0,-7.3,x
O=C(O)c1cccc(Nc2nc(C(F)(F)F)nc3ccccc23)c1,-17.9,-0.4,-0.4,1.9,4.7*,-6.6,2.3
O=C(N/N=C/c1ccc(N2CCCC2)c([N+](=O)[O-])c1)c1cccnc1,7.2,-0.3,0.8,-0.2,7.5*,-3.8,5.5*
O=C(Cn1c(=O)oc2ccccc21)Nc1nc(-c2ccccc2)cs1,-9.2,0.7,-0.1,6.5,0.6,-5.5,x
Cc1cc(C)n(-c2nncn2/N=C/c2ccccc2F)n1,-2.3,1.3,0.6,-6.0,0.8,-2.3,x
O=C(N/N=C/c1ccc([N+](=O)[O-])o1)c1cc(-c2ccncc2)nc2ccccc12,-17.0,3.9,1.2,-5.1,6.1*,-10.5,2.5
COc1ccc(N2C(=O)/C(=C/N(C)C)NC2=S)cc1,-15.2,-3.8,3.3,-12.4,7.3*,-3.8,5.8*
O=[N+]([O-])c1cnc(Nc2ccc(Cl)cn2)c([N+](=O)[O-])c1,8.5,1.9,1.8,-3.3,6.1*,1.6,8.0*
CCCNC(=O)CC(NS(=O)(=O)c1ccc(OC)cc1)c1ccco1 (configuration not stated),10.6,1.4,2.4,-4.7,-1.5,-2.7,x
COc1cc(CNCC(C)C)cc(Br)c1OCC(=O)Nc1ccccc1,16.2,1.5,1.2,-1.1,-0.7,-1.1,x
Cn1nc(C(=O)OCC(=O)Nc2ccccc2[N+](=O)[O-])c2ccccc2c1=O,-17.1,-1.6,3.7,x,-0.2,-2.5,x
O=C(N/N=C/c1cccnc1)c1cc(-c2ccc(Cl)cc2)nc2ccccc12,-12.3,-1.8,3.6,-1.3,0.7,3.7,x
CC(C)C1S/C(=N/N=C/c2cccs2)NC1=O (configuration not stated),10.6,-0.5,0.0,9.7,6.8*,-8.1,3.5
COc1ccc(CNC(=O)c2cc(SC)ccc2Cl)cc1OC,-14.0,-0.8,1.1,-1.4,-1.2,-1.7,x
O=Cc1ccc(-c2cccc(C(=O)O)c2)o1,-3.1,-2.9,3.1,-8.8,4.7*,-3.0,2.3
CCc1occc(=O)c1Oc1cc(NN2CCCCC2)c([N+](=O)[O-])cc1[N+](=O)[O-],-1.5,6.1,4.5,-1.9,13.4*,-4.1,9.0*
Cc1ccc(C(=O)NCC(=O)NCC(=O)OCC(=O)c2cccs2)cc1,-4.7,-6.7,2.3,2.6,-0.8,-0.6,x
CC1(C)CC(N2CCCC2)=CC(=[N+]2CCCCC2)C1,-1.4,-0.4,0.6,-5.0,5.7*,-6.3,3.4
O=C(O)CCSc1ccc([N+](=O)[O-])cc1[N+](=O)[O-],4.9,5.2,2.4,-9.1,5.4*,-11.6,3.0
Cc1cccc(N/N=C(\C=N\N)C(=O)c2ccc(Br)cc2)c1,22.2,3.8,2.8,5.6,x,x,x
COc1cc(/C=N/NC(=O)c2cccnc2)cc(Br)c1O,-5.5,1.1,0.6,-1.6,4.7*,-10.4,4.1
